The supplement of paper PMC8728848
Shown is part of a subset that was picked to be rich in the strongest signals.

Assays:
Assay in all cases: glycan array binding signal (z-score within array); higher = stronger binding
Settings in all cases: glycan notation: IUPAC condensed, linker removed
[1] = molecular target: Fuc(a1-2)Gal(b1-4)GlcNAc(b1-3)Gal(b1-4)GlcNAc
In short: (§1)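 The Consortium for Functional Glycomics database supplied 3228 glycan arrays, of which those lacking an available protein sequence were dropped. The binding signal, a within-array Z-score, was averaged across arrays of the same protein sequence and across linkers. Negative scores can be read as non-binding.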

[2] = molecular target: Fuc(a1-2)Gal(b1-4)GlcNAc(b1-3)Gal(b1-4)GlcNAc(b1-2)Man(a1-3)[Fuc(a1-2)Gal(b1-4)GlcNAc(b1-3)Gal(b1-4)GlcNAc(b1-2)Man(a1-6)]Man(b1-4)GlcNAc(b1-4)GlcNAc
In short: as §1

[3] = molecular target: Fuc(a1-2)[Gal(a1-3)]Gal(b1-3)GlcNAc
In short: as §1

[4] = molecular target: Fuc(a1-3)[Gal3S(b1-4)]Glc
In short: as §1

[5] = molecular target: Gal(a1-3)Gal(b1-3)GlcNAc
In short: as §1

[6] = molecular target: Gal(a1-3)Gal(b1-4)Glc
In short: as §1

[7] = molecular target: Gal(a1-3)Gal(b1-4)GlcNAc(b1-6)GalNAc
In short: as §1

[8] = molecular target: Gal(b1-3)GlcNAc(a1-3)Gal(b1-4)GlcNAc
In short: as §1

[9] = molecular target: Gal(b1-3)GlcNAc(b1-3)Gal(b1-4)GlcNAc(b1-3)Gal(b1-4)GlcNAc(b1-2)[Gal(b1-3)GlcNAc(b1-3)Gal(b1-4)GlcNAc(b1-3)Gal(b1-4)GlcNAc(b1-6)]Man(a1-6)[Gal(b1-3)GlcNAc(b1-3)Gal(b1-4)GlcNAc(b1-3)Gal(b1-4)GlcNAc(b1-2)Man(a1-3)]Man(b1-4)GlcNAc(b1-4)[Fuc(a1-6)]GlcNAc
In short: as §1

[10] = molecular target: Gal(b1-3)[Fuc(a1-4)]GlcNAc(b1-2)Man
In short: as §1

[11] = molecular target: Gal(b1-3)[Fuc(a1-4)]GlcNAc(b1-3)Gal(b1-3)[Fuc(a1-4)]GlcNAc
In short: as §1

[12] = molecular target: Gal(b1-4)GalNAc(a1-3)[Fuc(a1-2)]Gal(b1-4)GlcNAc
In short: as §1

[13] = molecular target: Gal(b1-4)GalNAc(b1-3)[Fuc(a1-2)]Gal(b1-4)GlcNAc
In short: as §1

[14] = molecular target: Gal(b1-4)GlcNAc(b1-3)Gal(b1-4)GlcNAc(b1-3)Gal(b1-4)GlcNAc(b1-3)Gal(b1-4)GlcNAc(b1-2)[Gal(b1-4)GlcNAc(b1-3)Gal(b1-4)GlcNAc(b1-3)Gal(b1-4)GlcNAc(b1-3)Gal(b1-4)GlcNAc(b1-6)]Man(a1-6)[Gal(b1-4)GlcNAc(b1-3)Gal(b1-4)GlcNAc(b1-3)Gal(b1-4)GlcNAc(b1-3)Gal(b1-4)GlcNAc(b1-2)Man(a1-3)]Man(b1-4)GlcNAc(b1-4)[Fuc(a1-6)]GlcNAc
In short: as §1

[15] = molecular target: Gal(b1-4)GlcNAc(b1-3)Gal(b1-4)GlcNAc(b1-3)[Gal(b1-4)GlcNAc(b1-3)Gal(b1-4)GlcNAc(b1-6)]GalNAc
In short: as §1

[16] = molecular target: Gal3S(b1-4)[Fuc(a1-3)]GlcNAc6S
In short: as §1

[17] = molecular target: GalNAc(b1-3)Gal
In short: as §1

[18] = molecular target: GalNAc(b1-4)Gal(b1-4)Glc
In short: as §1

[19] = molecular target: GalNAc3S(b1-4)[Fuc(a1-3)]GlcNAc
In short: as §1

[20] = molecular target: GalNAc4S6S(b1-4)GlcNAc
In short: as §1

[21] = molecular target: Glc(a1-4)Glc
In short: as §1

[22] = molecular target: Glc(a1-6)Glc(a1-6)Glc(a1-6)Glc
In short: as §1

[23] = molecular target: GlcNAc(a1-3)Gal(b1-4)GlcNAc
In short: as §1

[24] = molecular target: GlcNAc(a1-4)Gal(b1-4)GlcNAc(b1-3)Gal(b1-4)GlcNAc(b1-3)Gal(b1-4)GlcNAc
In short: as §1

[25] = molecular target: GlcNAc(b1-3)Gal(b1-4)GlcNAc(b1-2)Man(a1-3)[GlcNAc(b1-3)Gal(b1-4)GlcNAc(b1-2)Man(a1-6)]Man(b1-4)GlcNAc(b1-4)GlcNAc
In short: as §1

[26] = molecular target: GlcNAc(b1-3)Gal(b1-4)GlcNAc(b1-2)[GlcNAc(b1-3)Gal(b1-4)GlcNAc(b1-6)]Man(a1-6)[GlcNAc(b1-3)Gal(b1-4)GlcNAc(b1-2)Man(a1-3)]Man(b1-4)GlcNAc(b1-4)GlcNAc
In short: as §1

[27] = molecular target: GlcNAc(b1-3)Gal(b1-4)GlcNAc(b1-3)Gal(b1-4)GlcNAc(b1-3)Gal(b1-4)GlcNAc(b1-2)[GlcNAc(b1-3)Gal(b1-4)GlcNAc(b1-3)Gal(b1-4)GlcNAc(b1-3)Gal(b1-4)GlcNAc(b1-6)]Man(a1-6)[GlcNAc(b1-3)Gal(b1-4)GlcNAc(b1-3)Gal(b1-4)GlcNAc(b1-3)Gal(b1-4)GlcNAc(b1-2)Man(a1-3)]Man(b1-4)GlcNAc(b1-4)[Fuc(a1-6)]GlcNAc
In short: as §1

[28] = molecular target: GlcNAc(b1-4)GlcNAc(b1-4)GlcNAc
In short: as §1

[29] = molecular target: GlcNAc(b1-4)GlcNAc(b1-4)GlcNAc(b1-4)GlcNAc(b1-4)GlcNAc(b1-4)GlcNAc
In short: as §1

[30] = molecular target: GlcNAc(b1-6)Gal(b1-4)GlcNAc
In short: as §1

[31] = molecular target: Kdn(a2-3)Gal(b1-4)[Fuc(a1-3)]GlcNAc
In short: as §1

[32] = molecular target: Kdn(a2-6)Gal(b1-4)GlcNAc
In short: as §1

[33] = molecular target: Man(b1-4)GlcNAc
In short: as §1

[34] = molecular target: Neu5Ac(a2-3)Gal
In short: as §1

[35] = molecular target: Neu5Ac(a2-3)Gal(b1-4)GlcNAc(b1-2)Man(a1-3)[GlcNAc(b1-4)][Neu5Ac(a2-3)Gal(b1-4)GlcNAc(b1-2)Man(a1-6)]Man(b1-4)GlcNAc(b1-4)GlcNAc
In short: as §1

[36] = molecular target: Neu5Ac(a2-3)Gal(b1-4)GlcNAc(b1-3)Gal(b1-4)GlcNAc(b1-6)[Gal(b1-3)]GalNAc
In short: as §1

[37] = molecular target: Neu5Ac(a2-3)Gal(b1-4)GlcNAc(b1-3)GalNAc
In short: as §1

[38] = molecular target: Neu5Ac(a2-3)Gal(b1-4)[Fuc(a1-3)]GlcNAc(b1-3)Gal
In short: as §1

[39] = molecular target: Neu5Ac(a2-3)GalNAc
In short: as §1

[40] = molecular target: Neu5Ac(a2-6)Gal(b1-4)GlcNAc(b1-2)Man(a1-3)[Neu5Ac(a2-3)Gal(b1-4)GlcNAc(b1-2)Man(a1-6)]Man(b1-4)GlcNAc(b1-4)GlcNAc
In short: as §1

[41] = molecular target: Neu5Ac(a2-6)GalNAc
In short: as §1

[42] = molecular target: Neu5Ac(a2-8)Neu5Ac(a2-3)Gal(b1-3)GalNAc(b1-4)[Neu5Ac(a2-3)]Gal(b1-4)Glc
In short: as §1

[43] = molecular target: Neu5Ac(a2-8)Neu5Ac(a2-8)Neu5Ac(a2-8)Neu5Ac(a2-3)[GalNAc(b1-4)]Gal(b1-4)Glc
In short: as §1

[44] = molecular target: Neu5Gc(a2-3)Gal(b1-4)GlcNAc
In short: as §1

B1: EULS2 M3 (Oryza sativa) (protein)
chain: MVYCRANPNYAMTARNGAVVLAPANPKDEYQHWIKDMRWSTSIKDEEGYPAFALVNKATGQAIKHSLGQSHPVRLVPYNPEVMDESVLWTESRDVGNGFRCIRMVNNIYLNFDAFHGDKYHGGVRDGTDIVLWKLCEGDSLRWKIQPYYILEQKLISEEDLNSAVDHHHHHH
glycan array binding signal (z-score) [1]: 0.227 | glycan array binding signal (z-score) [2]: 0.177 | glycan array binding signal (z-score) [3]: 1.44 | glycan array binding signal (z-score) [4]: 0.485 | glycan array binding signal (z-score) [5]: 8.25 | glycan array binding signal (z-score) [6]: 0.227 | glycan array binding signal (z-score) [7]: -0.929 | glycan array binding signal (z-score) [8]: 2.02 | glycan array binding signal (z-score) [9]: 1.66 | glycan array binding signal (z-score) [10]: 1.17 | glycan array binding signal (z-score) [11]: 2.13 | glycan array binding signal (z-score) [12]: -0.34 | glycan array binding signal (z-score) [13]: -0.158 | glycan array binding signal (z-score) [14]: 0.461 | glycan array binding signal (z-score) [15]: 0.234 | glycan array binding signal (z-score) [16]: 2.11 | glycan array binding signal (z-score) [17]: 2.46 | glycan array binding signal (z-score) [18]: 0.053 | glycan array binding signal (z-score) [19]: -0.623 | glycan array binding signal (z-score) [20]: 0.056 | glycan array binding signal (z-score) [21]: 0.668 | glycan array binding signal (z-score) [22]: 1.67 | glycan array binding signal (z-score) [23]: -0.405 | glycan array binding signal (z-score) [24]: -0.139 | glycan array binding signal (z-score) [25]: -0.171 | glycan array binding signal (z-score) [26]: 0.562 | glycan array binding signal (z-score) [27]: 0.306 | glycan array binding signal (z-score) [28]: -0.413 | glycan array binding signal (z-score) [29]: -0.977 | glycan array binding signal (z-score) [30]: 1.64 | glycan array binding signal (z-score) [31]: 0.28 | glycan array binding signal (z-score) [32]: -0.599 | glycan array binding signal (z-score) [33]: 0.117 | glycan array binding signal (z-score) [34]: -1.29 | glycan array binding signal (z-score) [35]: -0.414 | glycan array binding signal (z-score) [36]: -0.345 | glycan array binding signal (z-score) [37]: -0.286 | glycan array binding signal (z-score) [38]: 0.557 | glycan array binding signal (z-score) [39]: -0.085 | glycan array binding signal (z-score) [40]: -0.391 | glycan array binding signal (z-score) [41]: -0.8 | glycan array binding signal (z-score) [42]: 1.61 | glycan array binding signal (z-score) [43]: -0.424 | glycan array binding signal (z-score) [44]: 0.145
